# Assay results reported in PubChem BioAssay AID1159580 (chemical genetic matrix, 2015).
# The campaign covered roughly 5,500 compounds. About 2,000 (36%) were called active. Roughly 18% stayed inconclusive and do not appear here. The list shows a part of the results. Unmarked numbers belong to inactive results. Rule as the data show it: active = normalized growth mostly below about 0.91 (no sharp cut-off); inconclusive = no clear call, values can overlap the other calls; inactive = mostly above about 0.92.
# Assay: chemical genetic growth profiling, strain panel (AID 1159580);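 also: tested at 20 µM; growth read once vehicle control cultures reached saturation at 30 °C; 1 = growth at the plate median or of vehicle wells; lower values mean less growth of the strain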
# Conditions: S. cerevisiae deletion strains, growth OD
# [1] = locus YAR019C, strain CDC15, active compounds read low
# [2] = locus YBL105C, strain PKC1, active compounds read low
# [3] = locus YBR135W, strain CKS1, active compounds read low
# [4] = locus YBR136W, strain MEC1, active compounds read low
# [5] = locus YBR160W, strain CDC28, active compounds read low
# [6] = locus YDL017W, strain CDC7, active compounds read low
# [7] = locus YDL028C, strain MPS1, active compounds read low
# [8] = locus YDL101C, strain DUN1, active compounds read low
# [9] = locus YDL108W, strain KIN28, active compounds read low
# [10] = locus YDL132W, strain cdc53, active compounds read low
# [11] = locus YDL214C, strain PRR2, active compounds read low
# [12] = locus YDR052C, strain DBF4, active compounds read low
# [13] = locus YDR226W, strain ADK1, active compounds read low
# [14] = locus YDR477W, strain SNF1, active compounds read low
# [15] = locus YER123W, strain YCK3, active compounds read low
# [16] = locus YER133W, strain GLC7, active compounds read low
# [17] = locus YFL009W, strain cdc4, active compounds read low
# [18] = locus YFL029C, strain CAK1, active compounds read low
# [19] = locus YFR003C, strain YPI1, active compounds read low
# [20] = locus YFR019W, strain FAB1, active compounds read low
# [21] = locus YFR028C, strain CDC14, active compounds read low
# [22] = locus YGR040W, strain KSS1, active compounds read low
# [23] = locus YGR052W, strain FMP48, active compounds read low
# [24] = locus YGR092W, strain DBF2, active compounds read low
# [25] = locus YHR030C, strain SLT2, active compounds read low
# [26] = locus YHR079C, strain IRE1, active compounds read low
# [27] = locus YHR082C, strain KSP1, active compounds read low
# [28] = locus YHR205W, strain SCH9, active compounds read low
# [29] = locus YIL147C, strain SLN1, active compounds read low
# [30] = locus YJL095W, strain BCK1, active compounds read low
# [31] = locus YJL157C, strain FAR1, active compounds read low
# [32] = locus YJR016C, strain ILV3, active compounds read low
# [33] = locus YJR066W, strain TOR1 (second series), active compounds read low
# [34] = locus YJR066W, strain TOR1, active compounds read low
# [35] = locus YKL048C, strain ELM1, active compounds read low
# [36] = locus YKL067W, strain YNK1, active compounds read low
# [37] = locus YKL101W, strain HSL1, active compounds read low
# [38] = locus YKL193C, strain SDS22, active compounds read low
# [39] = locus YKL203C, strain TOR2, active compounds read low
# [40] = locus YLR113W, strain HOG1, active compounds read low
# [41] = locus YLR133W, strain CKI1, active compounds read low
# [42] = locus YLR403W, strain SFP1, active compounds read low
# [43] = locus YML070W, strain DAK1, active compounds read low
# [44] = locus YMR001C, strain CDC5, active compounds read low
# [45] = locus YMR205C, strain PFK2 (second series), active compounds read low
# [46] = locus YMR277W, strain FCP1, active compounds read low
# [47] = locus YNL006W, strain LST8, active compounds read low
# [48] = locus YNL020C, strain ARK1, active compounds read low
# [49] = locus YNL161W, strain CBK1, active compounds read low
# [50] = locus YNL183C, strain NPR1, active compounds read low
# [51] = locus YNL207W, strain RIO2, active compounds read low
# [52] = locus YNL222W, strain SSU72, active compounds read low
# [53] = locus YNL307C, strain MCK1 (second series), active compounds read low
# [54] = locus YOL078W, strain AVO1, active compounds read low
# [55] = locus YOL136C, strain PFK27, active compounds read low
# [56] = locus YOR061W, strain CKA2, active compounds read low
# [57] = locus YOR119C, strain RIO1, active compounds read low
# [58] = locus YOR231W, strain MKK1, active compounds read low
# [59] = locus YOR329C, strain SCD5, active compounds read low
# [60] = locus YPL031C, strain PHO85, active compounds read low
# [61] = locus YPL153C, strain RAD53, active compounds read low
# [62] = locus YPL204W, strain HRR25, active compounds read low
# [63] = locus YPL209C, strain IPL1, active compounds read low
# [64] = locus YPL256C, strain CLN2, active compounds read low
# [65] = locus YPR025C, strain CCL1, active compounds read low
# [66] = locus YPR111W, strain DBF20, active compounds read low
# [67] = strain NNK1, active compounds read low
# [68] = strain TSCII, active compounds read low
compound,measurement,setting,value
COc1ccc(OC)c2nc3c(nc12)C(=O)c1ccccc1-3,normalized growth,[1],0.97
same,normalized growth,[2],0.969
same,normalized growth,[3],0.974
same,normalized growth,[4],0.974
same,normalized growth,[5],0.974
same,normalized growth,[6],0.968
same,normalized growth,[7],0.984
same,normalized growth,[8],0.953
same,normalized growth,[9],0.972
same,normalized growth,[10],0.972
same,normalized growth,[11],0.997
same,normalized growth,[12],0.971
same,normalized growth,"locus YDR054C, strain cdc34, active compounds read low",0.957
same,normalized growth,[13],0.979
same,normalized growth,[14],0.971
same,normalized growth,[15],0.942
same,normalized growth,[16],0.988
same,normalized growth,[17],0.978
same,normalized growth,[18],0.969
same,normalized growth,[19],0.974
same,normalized growth,[20],0.974
same,normalized growth,[21],0.981
same,normalized growth,[22],0.973
same,normalized growth,[23],1
same,normalized growth,[24],0.837
same,normalized growth,[25],0.914
same,normalized growth,[26],0.863
same,normalized growth,[27],1.05
same,normalized growth,[28],0.965
same,normalized growth,[29],0.979
same,normalized growth,[30],0.91
same,normalized growth,"locus YJL128C, strain PBS2, active compounds read low",0.956
same,normalized growth,[31],0.958
same,normalized growth,[32],0.977
same,normalized growth,[33],0.947
same,normalized growth,[34],1
same,normalized growth,[35],0.953
same,normalized growth,[36],0.989
same,normalized growth,[37],0.985
same,normalized growth,[38],0.975
same,normalized growth,[39],1
same,normalized growth,[40],0.899
same,normalized growth,[41],0.967
same,normalized growth,[42],0.932
same,normalized growth,[43],0.979
same,normalized growth,[44],0.971
same,normalized growth,[45],0.996
same,normalized growth,[46],0.976
same,normalized growth,[47],0.973
same,normalized growth,[48],0.94
same,normalized growth,[49],0.958
same,normalized growth,[50],0.99
same,normalized growth,[51],0.971
same,normalized growth,[52],0.974
same,normalized growth,[53],0.945
same,normalized growth,[54],0.975
same,normalized growth,[55],0.958
same,normalized growth,[56],0.938
same,normalized growth,[57],1.05
same,normalized growth,[58],0.902
same,normalized growth,[59],0.966
same,normalized growth,[60],0.935
same,normalized growth,[61],0.929
same,normalized growth,[62],0.94
same,normalized growth,[63],0.96
same,normalized growth,[64],0.902
same,normalized growth,[65],0.979
same,normalized growth,"locus YPR106W, strain ISR1, active compounds read low",0.98
same,normalized growth,[66],0.968
same,normalized growth,[67],0.98
same,normalized growth,[68],0.968
Cc1ccc2nc3c(nc2c1)-c1ccccc1C3=O,normalized growth,[1],0.916
same,normalized growth,[2],0.925
same,normalized growth,[3],0.929
same,normalized growth,[4],0.93
same,normalized growth,[5],0.931
same,normalized growth,[6],0.926
same,normalized growth,[7],0.937
same,normalized growth,[8],0.716 (active)
same,normalized growth,[9],0.938
same,normalized growth,[10],0.932
same,normalized growth,[11],0.247 (active)
same,normalized growth,[12],0.861 (active)
same,normalized growth,[13],0.958
same,normalized growth,[14],0.279 (active)
same,normalized growth,[15],0.217 (active)
same,normalized growth,[16],0.339 (active)
same,normalized growth,[17],0.925
same,normalized growth,[18],0.9
same,normalized growth,[19],0.927
same,normalized growth,[20],0.281 (active)
same,normalized growth,[21],0.922
same,normalized growth,[22],0.3 (active)
same,normalized growth,[23],0.255 (active)
same,normalized growth,[24],0.15 (active)
same,normalized growth,[25],0.208 (active)
same,normalized growth,[26],0.209 (active)
same,normalized growth,[27],0.261 (active)
same,normalized growth,[28],0.391 (active)
same,normalized growth,[29],0.935
same,normalized growth,[30],0.227 (active)
same,normalized growth,[31],0.21 (active)
same,normalized growth,[32],0.935
same,normalized growth,[33],0.259 (active)
same,normalized growth,[34],0.225 (active)
same,normalized growth,[35],0.309 (active)
same,normalized growth,[36],0.235 (active)
same,normalized growth,[37],0.264 (active)
same,normalized growth,[38],0.919
same,normalized growth,[39],0.275 (active)
same,normalized growth,[40],0.288 (active)
same,normalized growth,[41],0.224 (active)
same,normalized growth,[42],0.181 (active)
same,normalized growth,[43],0.243 (active)
same,normalized growth,[44],0.908
same,normalized growth,[45],0.261 (active)
same,normalized growth,[46],0.922
same,normalized growth,[47],0.929
same,normalized growth,[48],0.196 (active)
same,normalized growth,[49],0.903
same,normalized growth,[50],0.259 (active)
same,normalized growth,[51],0.909
same,normalized growth,[52],0.923
same,normalized growth,[53],0.199 (active)
same,normalized growth,[54],0.903
same,normalized growth,[55],0.226 (active)
same,normalized growth,[56],0.205 (active)
same,normalized growth,[57],0.29 (active)
same,normalized growth,[58],0.246 (active)
same,normalized growth,[59],0.92
same,normalized growth,[60],0.278 (active)
same,normalized growth,[61],0.265 (active)
same,normalized growth,[62],0.263 (active)
same,normalized growth,[63],0.92
same,normalized growth,[64],0.277 (active)
same,normalized growth,[65],0.929
same,normalized growth,[66],0.886
same,normalized growth,[67],0.8 (active)
same,normalized growth,[68],0.874 (active)
